Structures are written as SMILES. The campaign covered roughly 69,000 compounds. About 8,600 (12%) showed an effect of 50% or more. The sample holds strong results, similar compounds and a random draw of the others, so the mix is not that of the screen.

We go through 111 compounds from ChEMBL document CHEMBL4513216, “Probing the Open Global Health Chemical Diversity Library for Multistage-Active Starting Points for Next-Generation Antimalarials” (ACS Infect Dis, 2020).

The assay deals with Plasmodium berghei. Put plainly: Screen against P. berghei liver stage (PbLuc), transformed with Luciferase, at 10uM. The note with it: tested at 10 uM. It is filed as functional, HepG2.
Take `N#Cc1ccc(NCCCOCC2CCCO2)c(F)c1` (stereo unspecified): the INHIBITION is recorded as 6.02%.
For `Cc1nn(C)cc1-c1cc(C(F)F)n2nc(CCC(=O)O)nc2n1` the value was 21.9%; for `CC[C@@H]1N(Cc2ccco2)CCC[C@]12CCC(=O)N2C`, 6.27%.
The same measure for `CC(C)Oc1cccc2c1c(NC(=O)CN(C)C)nn2CC(F)(F)F`: 7.77%; for `Cc1cnn(CC2CCCN2C(=O)c2cccc3[nH]ncc23)c1` (stereo unspecified): 24.5%.
The same measure for `CCC(=O)NCC(=O)NCC1(O)CCC(C(C)(C)C)CC1` (stereo unspecified): 38.3%; for `COCCCSc1ccc(NC(=O)Nc2cn[nH]c2)cc1`: 41.2%.
For `CCCC(C)NCc1cccnc1N1CCN(c2ccccn2)CC1` (stereo unspecified), the INHIBITION is 50.7%.
The same measure for `CC1(C)CNC(=O)c2nc(CCN3CCC(C(N)=O)CC3)[nH]c2C1`: 8.38%; for `Cc1nc(CN2CCN(C(=O)NC(C)Cn3ccnc3)CC2)cs1` (stereo unspecified): -28.2%; for `CN(Cc1cccc(-n2cccn2)c1)c1cc(N2CCCC2)nc(N)n1`: 93.9%.
`Cc1nc(C)n(CC2CN(Cc3cccnc3)Cc3nccn3C2)n1` (stereo unspecified): the INHIBITION is given as 25.1%.
The same measure for `COc1cccc(NC(=O)NCC2CCCN(C3CCOCC3)C2)c1` (stereo unspecified): 58.8%; for `Cc1noc(C)c1-c1ccc(C2CCCN2C(=O)c2ccncn2)nc1` (stereo unspecified): 61.7%; for `Cc1noc(C)c1CN(C)Cc1csc(-c2ccc(C(C)C)cc2)n1`: 91.1%.
With `CCc1ncc(C(=O)N2CCC(O)(CN3CCOCC3)C(C)(C)C2)cn1` (stereo unspecified), the INHIBITION is recorded as 10.9%.
The same measure for `Cc1nnnn1CCC(=O)N1CCC2(CCC(=O)N(CC3CC3)C2)CC1`: 8.38%.
For `Cc1cc(C)n(CC(=O)N2CCCCC2CCc2cccs2)c(=O)n1` (stereo unspecified) the value was 31.2%; for `Cc1nc(CN2CCC3(CCN(Cc4cnn(C)c4)CC3)C2=O)cs1`, -22.1%.
The same measure for `Cc1ccc(C(=O)Nc2ccc(N(C)C)cn2)n1C`: -75.9%; for `Cc1ccc(CCC(C)NC2CCN(C(N)=O)CC2)cc1` (stereo unspecified): -4.15%.
As to `COCc1cc(N2CCOCC2)n2nccc2n1`, the INHIBITION was -11.9%.
The same measure for `CCN(C(=O)CCOC)C(c1ccc(Cl)cc1)c1ccccn1` (stereo unspecified): 58.8%; for `CCn1cc2[nH]c(OC)c(CNC(=O)C3CCCN(C)C3)cc-2c1=O` (stereo unspecified): 34.4%; for `CNC(=O)C(C)(C)N(C)C(=O)c1cc(COc2ccccc2OC)[nH]n1`: -4.23%.
For the compound `Fc1ccc(CN2CCc3ncnc(C4CC4)c3CC2)cc1`, the INHIBITION is reported as 39.5%.
For the compound `CCC(C)N(Cc1cccnc1)C(=O)c1ncccc1O` (stereo unspecified), the INHIBITION was 39.9%.
The same measure for `CCOC(=O)C1CCN(c2cc(C(=O)N3CCCCC3)nc(C)n2)CC1`: 9.52%.
As for `Cc1nonc1CN(C)c1nc(-c2cccnc2)nc2c1CCNC2`, the INHIBITION was 81.1%.
On to `O=C(Cn1c(=O)n(Cc2ccco2)c2ncccc21)NC1CC1`, for which the INHIBITION was 39.7%.
For `Cc1ccc(C(N)=O)c(N2Cc3cnc(C(C)(C)C)nc3C2)n1` the value was 17.1%.
Take `Cc1cc(CN2CCC(C3CCN(CCc4ccccc4)CC3)C2)[nH]n1` (stereo unspecified): the INHIBITION was found to be 9.63%.
On to `CN(C)C(=O)N1CCC2(CC1)NC(=O)c1ccccc12`, for which the INHIBITION is -13.9%.
The same measure for `Cn1cc(CN2CCC3(C2)CN(Cc2ccsc2)C3)cn1`: -3.19%.
Consider `c1cnc(N2CCC3(CCCN(Cc4ccncc4)C3)CC2)nc1`, for which the INHIBITION turned out to be 82.3%.
Regarding `OCC1(NCc2cnc(-c3ccccn3)s2)CCOCC1`, the INHIBITION is reported as -16.4%.
In the case of `Cc1cnn(CCCn2ncc(N3CCC(CN)C3)cc2=O)c1` (stereo unspecified), the INHIBITION is recorded as 66.5%.
On to `Cc1ncc(CC(=O)N2CCCCC2CCN2CCCC2)c(=O)[nH]1` (stereo unspecified), for which the INHIBITION is on record as 61.8%.
Consider `CN(C)CC1(O)CCCN(C(=O)CCn2cc(Cl)cn2)C1` (stereo unspecified), for which the INHIBITION was -47%.
For `CCN(C)c1ccc(CNS(=O)(=O)C2CCOCC2)cc1F` the value was 50.1%; for `COCCN1C(=O)C[C@H]2[C@H]1CCN2Cc1ccc(OC)cc1`, 16.5%; for `CC(C(=O)Nc1ccc2ccccc2c1)N1CCC(n2ccnc2)CC1` (stereo unspecified), 48.8%.
The same measure for `CCN(C(=O)CCCOC)C(c1ccc(Cl)cc1)c1ccccn1` (stereo unspecified): 31%; for `CC(C)CNC(=O)[C@H]1CCS(=O)(=O)[C@@H]2CN(CC(C)C)C[C@H]12`: 23.3%.
For `COc1ccc(C(=O)Nc2n[nH]c(C3CCCO3)n2)cc1` (stereo unspecified) the value was 32.3%; for `Cc1nn(C)c(C)c1C1CCCN1CC(=O)NC(C1CC1)C1CC1` (stereo unspecified), 25.7%.
Consider `O=C(O)CC1COCCN1C(=O)C1(c2ccc(Cl)cc2)CCC1` (stereo unspecified), for which the INHIBITION is given as 1.74%.
The same measure for `CN1C[C@@H]2CN(C(=O)NCc3cccc(F)c3)CCC[C@]2(C(=O)O)C1`: -10.5%.
As for `c1cnn(CCNCc2cnc(N3CCCC3)nc2)c1`, the INHIBITION worked out at -1.04%.
For `CCCNC(=O)COc1cccc(-c2nc(C(C)C)no2)c1` the value was 31.3%; for `Cc1ccn(-c2ccnc(N3CCN(c4ncccn4)CC3)n2)n1`, 44.9%.
The same measure for `Cc1ccc(N2CCO[C@H]3CN(Cc4ccoc4)C[C@H]32)nn1`: 41.6%; for `Clc1ccccc1CCn1ccnc1-c1cn(C2CCNCC2)nn1`: 22.4%; for `CCCC1(NC(=O)C(c2ccc(F)cc2)N(C)C)CC1` (stereo unspecified): 53.6%.
The same measure for `O=C(c1ccc[nH]1)N1CCn2cc(Cn3cccn3)nc2C1`: 74.2%; for `CN1CC(c2ccccc2)CC2(CCN(Cc3ncc[nH]3)CC2)C1` (stereo unspecified): 49.9%.
Turning to `CC(C)Oc1cccc(CNC(Cc2ccsc2)c2nccs2)c1` (stereo unspecified), the INHIBITION was found to be 44.3%.
The same measure for `CCc1cnc(CN(C)C(=O)Nc2cnn(CC3CCCO3)c2)s1` (stereo unspecified): 51.4%; for `COCCn1c2c(ccc1=O)CCN(C(=O)Cc1ccsc1)CC2`: 27.5%.
The same measure for `COc1c(CNC(c2ccccc2)c2nccn2C)c(C)nn1C` (stereo unspecified): 39.4%; for `COc1ccc2c(c1)C(C(=O)NCCN1CCNC1=O)CC(=O)N2` (stereo unspecified): 5.36%.
The same measure for `CC(=O)N1Cc2ccnn2CC(C(=O)NCc2cccnc2)C1` (stereo unspecified): 46.6%; for `CCN(CC)C(=O)CSc1nc2cc(C)nc-2c(O)n1CC`: 42.4%; for `CN1CCN(C2CCN(CCCOc3ccc(F)cc3)CC2)C1=O`: 47%.
As to `Cc1cccc(-c2nc(C)nn2CC(=O)NC(C)C)c1`, the INHIBITION came to 22.3%.
The same measure for `O=C(NS(=O)(=O)c1ccc(F)cc1)C1CCOc2ccccc21` (stereo unspecified): 48.5%; for `Cn1ccc(C(=O)NCC2(O)CCN(c3cnccn3)C2)n1` (stereo unspecified): 16.95%; for `Cc1cc(CN2CCc3nn(C(C)C)c(=O)cc3C2)no1`: 35.1%.
The same measure for `Cc1cc(N(C)Cc2cc(C)on2)n2nc(C)c(C)c2n1`: -45.4%.
For `Cc1nccn1C1CCCN(C(=O)c2ccnc(-n3ccnc3)c2)C1` (stereo unspecified) the value was 18.2%.
As for `COc1nc2c(cc1C(=O)N1CCCCC1c1ccccn1)CCC2` (stereo unspecified), the INHIBITION came to -34.4%.
Take `CN(C)Cc1ccnc(C2CN(CCc3ccccc3)CCO2)n1` (stereo unspecified): the INHIBITION came to 17.4%.
The same measure for `COCC(=O)N1CC[C@@H](N2CCOCC2)[C@@H]1Cc1cccnc1`: 27.6%; for `COc1ccc(CNC(C)c2ccc(Cl)cc2)c(OC)c1OC` (stereo unspecified): 56%.
For `Cc1ncc(COc2cccc3c2NC(=O)CO3)s1` the value was 8.05%; for `COCCCSc1ccc(NCc2cscn2)cc1`, 26.9%.
As for `CCOC(C)c1noc(CN2CCN(Cc3ccno3)CC2)n1` (stereo unspecified), the INHIBITION is recorded as 33.4%.
As for `Cc1nc(C2CCCN2Cc2ccn(C)c(=O)c2)no1` (stereo unspecified), the INHIBITION is given as 5.7%.
In the case of `Cc1nnc(N2CC[C@H]3O[C@H](C(=O)NCc4ccccn4)CC[C@H]32)s1`, the INHIBITION amounted to 21.8%.
For `Cc1ccc(CN(CCCn2ccnc2)Cc2[nH]cnc2C)s1` the value was 9.93%; for `COc1cc(N2C[C@@H]3COC[C@]3(C(=O)NC3CC(F)(F)C3)C2)ncn1`, 31.4%.
For `O=C(NCC1(O)CCSC1)c1ccoc1` (stereo unspecified) the value was 86.7%; for `COc1cccc(-c2noc(C3CCN(Cc4ccccc4C)C3)n2)c1` (stereo unspecified), 45.6%; for `COCCC(=O)N1CCCC(CCC(=O)NCc2cccc(OC)c2)C1` (stereo unspecified), 9.52%.
The same measure for `O=C([C@@H]1CCCO1)N1CCN(Cc2ccncc2)c2ncccc2C1`: 40.3%; for `O=C(NCCn1ccc(-c2ccncc2)n1)c1ccc2c(c1)OCO2`: 64.5%; for `CC(c1ccccn1)N(C)Cc1cccc(C(=O)Nc2nccn2C)c1` (stereo unspecified): 9.57%.
For the compound `Cc1cc(F)cc(CN2CCCn3nc(CNS(C)(=O)=O)cc3C2)c1`, the INHIBITION stood at 24.9%.
Turning to `O=C(c1ccc2c(c1)OCCO2)N1CCCC(n2ccnc2)C1` (stereo unspecified), the INHIBITION came to 37.9%.
For `Cc1cc(C)n(C2CN(CC(=O)N(C)Cc3cnn(C)c3)C2)n1` the value was 32.9%; for `CN(C)c1ncccc1CNS(=O)(=O)c1ccccc1F`, 34.7%; for `CCC(=O)c1cccc(S(=O)(=O)NC(C)C#N)c1` (stereo unspecified), 54.4%.
As to `CC(C(=O)Nc1cccc(Cl)c1)N1CCN(Cc2ncc[nH]2)CC1` (stereo unspecified), the INHIBITION was found to be 4.52%.
For the compound `CC1(c2ccc(Br)cc2)CC(=O)N(CC(N)=O)C1=O` (stereo unspecified), the INHIBITION turned out to be 51.8%.
In the case of `O=C(NC1CCCCC1)C1CCCN(C(=O)Nc2ccccn2)C1` (stereo unspecified), the INHIBITION is recorded as 66.1%.
For `COc1ccc(OCCC(=O)N2CCCC2Cn2cccn2)cc1` (stereo unspecified) the value was -10.1%; for `COCc1cnc2n1CCN(C1CCC1)C2C` (stereo unspecified), 42.6%.
The same measure for `Cc1nc(CN2CCCC3(CCN(c4cnn(C)c4)C3=O)C2)cs1` (stereo unspecified): 6.55%.
For `c1cnn(CC2CCCCN2Cc2nc(-c3ccsc3)no2)c1` (stereo unspecified) the value was 0.914%; for `CC(C)c1nc(CN2CCN(C(=O)CN3CCOCC3)CC2)no1`, 13.3%; for `O=C(c1cccnc1N1CCN(CCO)CC1)N1CCCC1`, 43.6%.
In the case of `CCn1c(C)nnc1CN(C)C1CCN(CCCSC)C1` (stereo unspecified), the INHIBITION came to -69.3%.
The same measure for `c1ccc2oc(CCCN3CCCCC3Cn3cncn3)nc2c1` (stereo unspecified): -41.1%; for `CC(C)CC(NC(=O)c1cccs1)c1nc2cccnc2n1C` (stereo unspecified): -11.4%.
For `CN1CCN(C[C@@H]2CN(C3Cc4ccccc4C3)C[C@@H]2CO)CC1` the value was 8.51%; for `Cc1ccccc1NC(=O)c1cncc(C2CCNCC2)n1`, -20.6%.
The same measure for `CCn1cc(S(=O)(=O)NC(CO)Cc2c[nH]c3ccccc23)cn1` (stereo unspecified): 19.3%; for `Cc1nc(COC[C@H]2CCC[C@@]23CN(C(C)C)CCO3)cs1`: 12.4%; for `CC(C)=CCC1(CO)CCCN(S(=O)(=O)N2CCCC2)C1` (stereo unspecified): 91.2%.
As to `COc1ccc(C2=CCN(C(=O)C3CC(=O)N(C4CC4)C3)CC2)cc1` (stereo unspecified), the INHIBITION is on record as 40.3%.
For `CCc1nnc(C2Cc3ccccc3CN2Cc2nc(C)no2)o1` (stereo unspecified) the value was 9.64%.
